The values that follow come from PubChem BioAssay.

“And” between values parts separate entries of the source, which are not always exact repeats. Equal values may be shown once. Unmarked numbers belong to inactive results. No rule for the calls is given here.

Botulinum neurotoxin type A (Clostridium botulinum), sequence (P0DPI0 whole entry, looked up): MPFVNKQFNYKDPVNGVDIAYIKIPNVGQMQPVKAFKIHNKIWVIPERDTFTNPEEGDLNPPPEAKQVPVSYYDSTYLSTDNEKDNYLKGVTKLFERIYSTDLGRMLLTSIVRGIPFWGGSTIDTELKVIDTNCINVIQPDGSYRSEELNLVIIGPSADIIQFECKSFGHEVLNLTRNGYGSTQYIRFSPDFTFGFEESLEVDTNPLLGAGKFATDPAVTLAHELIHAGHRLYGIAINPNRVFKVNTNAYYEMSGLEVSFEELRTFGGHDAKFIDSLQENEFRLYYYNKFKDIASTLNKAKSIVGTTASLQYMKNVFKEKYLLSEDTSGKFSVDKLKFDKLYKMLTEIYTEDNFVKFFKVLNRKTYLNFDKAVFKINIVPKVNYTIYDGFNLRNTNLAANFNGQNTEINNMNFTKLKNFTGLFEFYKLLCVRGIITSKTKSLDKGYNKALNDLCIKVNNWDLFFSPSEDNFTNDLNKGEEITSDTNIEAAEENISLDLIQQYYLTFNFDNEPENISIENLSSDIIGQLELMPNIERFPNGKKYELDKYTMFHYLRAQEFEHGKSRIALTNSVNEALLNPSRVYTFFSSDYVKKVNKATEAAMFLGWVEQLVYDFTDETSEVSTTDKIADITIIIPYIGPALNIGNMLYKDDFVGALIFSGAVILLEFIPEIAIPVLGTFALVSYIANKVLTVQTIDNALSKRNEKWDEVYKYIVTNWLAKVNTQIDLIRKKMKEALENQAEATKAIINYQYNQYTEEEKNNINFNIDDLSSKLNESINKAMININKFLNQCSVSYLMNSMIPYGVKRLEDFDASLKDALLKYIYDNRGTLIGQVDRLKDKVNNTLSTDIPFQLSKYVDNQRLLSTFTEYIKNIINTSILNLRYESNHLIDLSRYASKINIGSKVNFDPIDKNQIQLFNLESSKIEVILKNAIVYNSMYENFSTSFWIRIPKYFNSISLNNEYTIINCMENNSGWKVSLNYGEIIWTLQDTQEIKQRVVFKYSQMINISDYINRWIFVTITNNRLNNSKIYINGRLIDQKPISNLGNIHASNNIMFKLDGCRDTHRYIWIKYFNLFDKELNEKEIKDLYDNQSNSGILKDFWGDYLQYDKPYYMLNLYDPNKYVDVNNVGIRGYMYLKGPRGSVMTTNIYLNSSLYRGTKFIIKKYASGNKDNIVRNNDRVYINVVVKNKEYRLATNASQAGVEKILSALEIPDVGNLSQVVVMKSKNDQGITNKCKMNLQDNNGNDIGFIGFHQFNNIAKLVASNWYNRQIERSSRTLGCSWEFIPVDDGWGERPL

One experiment concerns Botulinum neurotoxin type F light chain protease (Clostridium botulinum). Briefly: Clostridium botulinum type F light chain protease inhibitors, microsphere substrate cleavage, validation (AID 588459). As to conditions: multiplex microsphere protease substrate cleavage assay, flow cytometry; at 10 µM; stronger effect = higher value. For orientation: In flow cytometry, cells or beads pass a laser one at a time.
The term inhibition denotes the relative decrease from the control value, in per cent. As for `COc1ccccc1C(=O)Oc1ccc2c(c1)O/C(=C\c1ccncc1)C2=O`, the inhibition is -0.7%.
As for `CC1(C#CC[N+]2(C)CCCCC2)CCC2C(O1)c1ccccc1OC2(C)C` (stereo not given), the inhibition is 2.6%.
Same read-out and setting: to `O=C1CC[C@@H](CN(Cc2ccccc2)Cc2cn[nH]c2-c2cc3ccccc3o2)N1` belongs 3.7%; to `O=c1cc(CN2CCN(c3cccc(Cl)c3)CC2)c2cc(O)c(-c3ccccc3)cc2o1`, -1.3%; to `CCOC(=O)C1C(=O)OC2(CCOC(C)(C)C2)C1C(=O)OCC` (stereo not given), -2.7%.
On the same count and under the same terms, to `C[N+](C)(C)CCOP(=O)([O-])OC[C@H](O)CO` belongs 1.7%; to `CCn1cc(C(=O)O)c(=O)c2cc(F)c(N3CCNCC3)cc21`, -0.1%.
Same read-out and setting: in the case of `COc1ccc(-c2csc(-c3cccnc3)n2)cc1C` it was -2%; in that of `CC12CCC(C(=O)NNc3ccccc3)(C(=O)C1=O)C2(C)C` (stereo not given), 1.1%; in that of `C[C@]12CCC(=O)C=C1CC[C@@H]1[C@@H]2CC[C@@]2(C)[C@H]1CC[C@]2(O)C(=O)CO`, 1.3%.
Turning to `CC(=O)c1ccc(CCCCCCCCCC(=O)O)s1`, the inhibition was 1.9%.
The same measure, in the same setting: in the case of `Cc1cnc(N)c2c(=O)oc3ccccc3c12` it was 1.3%; in that of `C#C[C@]1(O)CC[C@H]2[C@@H]3CCc4cc(OC5CCCC5)ccc4[C@H]3CC[C@@]21C`, -0.9%.
Same read-out and setting: in the case of `CC(=O)N(CCC(Cc1ccccc1)c1ccc2c(c1)OCO2)Cc1ccc(Cl)cc1` (stereo not given) it was 3.5%; in that of `CC1(C)S[C@@H]2[C@H](NC(=O)C(C(=O)O)c3ccccc3)C(=O)N2[C@H]1C(=O)O` (stereo not given in full), 3.8%; in that of `Oc1ccccc1OCCOc1ccccc1OCCOc1ccccc1O`, 6.5%.
Same read-out and setting: in the case of `CN1C2CCC1CC(OC(c1ccccc1)c1ccccc1)C2` (stereo not given) it was 2.3%.
Regarding `CCOc1ccc(CCn2c(-c3ccco3)nc3ccccc3c2=O)cc1OCC`, the inhibition was 3.5%.
Same read-out and setting: in the case of `CCOc1ccc(C(NC(C)=O)c2ccc(OC)c(OC)c2)cc1` (stereo not given) it was -2.9%; in that of `CCOC(=O)C1C2C=CC3(CN(c4ccc(Cl)c(F)c4)C(=O)C13)O2` (stereo not given), 2.9%; in that of `CC(C)C[C@H](NC(=O)NC(C)C)C(=O)O`, 1.1%.
On the same count and under the same terms, to `COc1cc(Cc2cnc(N)nc2N)cc(OC)c1OC` belongs 4.4% and 6.3%; to `COc1ccccc1C1C(C#N)=C(N)Oc2c1oc(CO)cc2=O` (stereo not given), 1.9%; to `COc1ccc(-c2nc(C)c(C(C)=O)n2O)cc1OC`, -3.6%.
Take `C[C@]12CCC3C(CC=C4C[C@@H](O)CC[C@@]43C)C1CCC2[C@]1(C)CCC(=O)O1` (stereo not given in full): the inhibition was 0.6%.
Turning to `CN(C)c1ccc(Nc2c3c4c(cccc4n(C)c2=O)C(=O)c2ccccc2-3)cc1`, the inhibition was -13.5%.
Still for that read-out and setting: in the case of `NC(N)=N/N=C/c1cccc(Cl)c1Cl` it was 0.9%.
As to `COc1ccc2nc(S(=O)Cc3ncc(C)c(OC)c3C)[nH]c2c1` (stereo not given), the inhibition was 4.3%.
The same measure, in the same setting: in the case of `COc1ccc2c(=O)c(-c3cnn(-c4ccccc4)c3)c(C)oc2c1` it was -2.2%.
On the same count and under the same terms, to `CCC(C)NCCOCCOc1ccc(Cl)c2ccccc12` (stereo not given) belongs -2.3%; to `Cc1cc(C(C)(C)C)cc(C)c1CC1=NCCN1`, 1.3%.
On the same count and under the same terms, in the case of `NC(=O)OCC(COC(N)=O)c1ccccc1` it was -1%.
As for `O=C(O)[C@H](Cc1ccccc1)NC(=O)N1CCC(Cc2ccccc2)CC1`, the inhibition is 5.5%.
On the same count and under the same terms, to `CC(C)CN1CCN(Cc2ccc(C#CC(C)(C)O)cc2)CC1CCO` (stereo not given) belongs 3.7%; to `Cn1cc(CN2CCC(C(=O)N3CCCCC3)CC2)c(-c2ccccc2F)n1`, 4%; to `Cc1cccc2c(=O)n3c(nc12)CCCCC3`, 0.4%.
On to `CC(C)OC(=O)CC12CN3CN(C1)CC(CC(=O)OC(C)C)(C3)C2=O`, for which the inhibition was 1.8%.
Same read-out and setting: to `Cc1cccc(Oc2coc3cc(OC(=O)c4cncc(Br)c4)ccc3c2=O)c1` belongs 2.1%; to `CC(=O)CC(c1ccc([N+](=O)[O-])cc1)c1c(O)c2ccccc2oc1=O` (stereo not given), 0.7%; to `COc1cc2nc(-c3ccccc3)nc(N3CCCC3)c2cc1OC`, -1.8%.

The next experiment concerns the target Botulinum neurotoxin type A (Clostridium botulinum) (UniProt P0DPI0). Briefly: BoNT/A light chain protease inhibitors, biochemical, multiplex microsphere flow cytometry, validation set (AID 588460). The settings on record: at 10 µM, stronger effect = higher value.
`COc1ccccc1C(=O)Oc1ccc2c(c1)O/C(=C\c1ccncc1)C2=O`: the inhibition was 0.7%.
For the compound `CC1(C#CC[N+]2(C)CCCCC2)CCC2C(O1)c1ccccc1OC2(C)C` (stereo not given), the inhibition is -0.8%.
Still for that read-out and setting: to `O=C1CC[C@@H](CN(Cc2ccccc2)Cc2cn[nH]c2-c2cc3ccccc3o2)N1` belongs 1.2%.
On the same count and under the same terms, to `O=c1cc(CN2CCN(c3cccc(Cl)c3)CC2)c2cc(O)c(-c3ccccc3)cc2o1` belongs -1.5%.
Take `CCOC(=O)C1C(=O)OC2(CCOC(C)(C)C2)C1C(=O)OCC` (stereo not given): the inhibition is -0.2%.
For `C[N+](C)(C)CCOP(=O)([O-])OC[C@H](O)CO`, the inhibition was -0.4%.
Same read-out and setting: to `CCn1cc(C(=O)O)c(=O)c2cc(F)c(N3CCNCC3)cc21` belongs -0.5%; to `COc1ccc(-c2csc(-c3cccnc3)n2)cc1C`, -1.6%; to `CC12CCC(C(=O)NNc3ccccc3)(C(=O)C1=O)C2(C)C` (stereo not given), 0.4%.
Still for that read-out and setting: in the case of `C[C@]12CCC(=O)C=C1CC[C@@H]1[C@@H]2CC[C@@]2(C)[C@H]1CC[C@]2(O)C(=O)CO` it was -1.2%; in that of `CC(=O)c1ccc(CCCCCCCCCC(=O)O)s1`, 0.3%.
The same measure, in the same setting: in the case of `Cc1cnc(N)c2c(=O)oc3ccccc3c12` it was 0.4%; in that of `C#C[C@]1(O)CC[C@H]2[C@@H]3CCc4cc(OC5CCCC5)ccc4[C@H]3CC[C@@]21C`, 0.8%.
As to `CC(=O)N(CCC(Cc1ccccc1)c1ccc2c(c1)OCO2)Cc1ccc(Cl)cc1` (stereo not given), the inhibition is 0.1%.
`CC1(C)S[C@@H]2[C@H](NC(=O)C(C(=O)O)c3ccccc3)C(=O)N2[C@H]1C(=O)O` (stereo not given in full): the inhibition is 1.2%.
Still for that read-out and setting: in the case of `Oc1ccccc1OCCOc1ccccc1OCCOc1ccccc1O` it was 0.7%; in that of `CN1C2CCC1CC(OC(c1ccccc1)c1ccccc1)C2` (stereo not given), 0.7%.
For the compound `CCOc1ccc(CCn2c(-c3ccco3)nc3ccccc3c2=O)cc1OCC`, the inhibition is -0.4%.
Same read-out and setting: in the case of `CCOc1ccc(C(NC(C)=O)c2ccc(OC)c(OC)c2)cc1` (stereo not given) it was -0.9%; in that of `CCOC(=O)C1C2C=CC3(CN(c4ccc(Cl)c(F)c4)C(=O)C13)O2` (stereo not given), -2.3%.
As for `CC(C)C[C@H](NC(=O)NC(C)C)C(=O)O`, the inhibition is 0%.
On the same count and under the same terms, to `COc1cc(Cc2cnc(N)nc2N)cc(OC)c1OC` belongs 0% and -0.2%; to `COc1ccccc1C1C(C#N)=C(N)Oc2c1oc(CO)cc2=O` (stereo not given), -1%; to `COc1ccc(-c2nc(C)c(C(C)=O)n2O)cc1OC`, -1.6%.
The same measure, in the same setting: in the case of `C[C@]12CCC3C(CC=C4C[C@@H](O)CC[C@@]43C)C1CCC2[C@]1(C)CCC(=O)O1` (stereo not given in full) it was -0.3%; in that of `CN(C)c1ccc(Nc2c3c4c(cccc4n(C)c2=O)C(=O)c2ccccc2-3)cc1`, -3.2%; in that of `NC(N)=N/N=C/c1cccc(Cl)c1Cl`, 1.3%.
With `COc1ccc2nc(S(=O)Cc3ncc(C)c(OC)c3C)[nH]c2c1` (stereo not given), the inhibition is 1.7%.
Regarding `COc1ccc2c(=O)c(-c3cnn(-c4ccccc4)c3)c(C)oc2c1`, the inhibition was 0.9%.
Still for that read-out and setting: to `CCC(C)NCCOCCOc1ccc(Cl)c2ccccc12` (stereo not given) belongs 1.8%; to `Cc1cc(C(C)(C)C)cc(C)c1CC1=NCCN1`, 1.2%.
The same measure, in the same setting: to `NC(=O)OCC(COC(N)=O)c1ccccc1` belongs -1.7%; to `O=C(O)[C@H](Cc1ccccc1)NC(=O)N1CCC(Cc2ccccc2)CC1`, 0.9%.
On the same count and under the same terms, to `CC(C)CN1CCN(Cc2ccc(C#CC(C)(C)O)cc2)CC1CCO` (stereo not given) belongs -1.1%; to `Cn1cc(CN2CCC(C(=O)N3CCCCC3)CC2)c(-c2ccccc2F)n1`, 0.2%; to `Cc1cccc2c(=O)n3c(nc12)CCCCC3`, -1.4%.
Take `CC(C)OC(=O)CC12CN3CN(C1)CC(CC(=O)OC(C)C)(C3)C2=O`: the inhibition was -0.4%.
On the same count and under the same terms, in the case of `Cc1cccc(Oc2coc3cc(OC(=O)c4cncc(Br)c4)ccc3c2=O)c1` it was 0.8%; in that of `CC(=O)CC(c1ccc([N+](=O)[O-])cc1)c1c(O)c2ccccc2oc1=O` (stereo not given), 0.2%; in that of `COc1cc2nc(-c3ccccc3)nc(N3CCCC3)c2cc1OC`, -1.5%.
